This is an account of results in PubChem BioAssay (NCI).

Compounds without any hit were thinned out: in the full panel of roughly 83,000, 20% have a hit.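 The endpoint reported here, percent growth, reads 100 for growth as untreated, 0 for no net growth and -100 for all cells dead.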 Unmarked numbers belong to inactive results. Calls of active or inactive are those of the source. How the source made its calls: active means growth percent below 10; inactive means the rest.

Some test systems named below: NCI-H23 lung; NCI-H322M lung; HOP-62 NSCLC; NCI-H460 lung; HOP-92 NSCLC; NCI-H522 lung; A549/ATCC NSCLC; 786-0 renal; DU-145 prostate; K-562 leukemia; MALME-3M melanoma; MDA-MB-231 breast; RXF 393 renal; SF-268 CNS; SF-295 CNS; SF-539 CNS; UACC-257 melanoma; M14 melanoma; HCT-15 colon.
Common to all, as to experiment: NCI-60 one-dose screen, 48 h (100 = growth as untreated, 0 = no growth, -100 = all killed)
Holding throughout (details): 10 µM unless noted

For `Nc1nc2c(ncn2[C@@H]2O[C@H](CS)[C@@H](O)[C@H]2O)c(=O)[nH]1`, the growth is 102% in the assay on NCI-H23 lung; 93.3% in the assay on NCI-H322M lung; 100% with HOP-62 NSCLC; 102% in the assay on NCI-H460 lung; 103% with HOP-92 NSCLC; 97.4% in the assay with NCI-H522 lung. In addition, the growth is 96.6% in the assay on A549/ATCC NSCLC; 106% with 786-0 renal; 105% in the assay on DU-145 prostate; 97.2% in the assay with K-562 leukemia; 97.5% in the assay on MALME-3M melanoma; 99.3% with MDA-MB-231 breast. Moreover, the growth in the assay with RXF 393 renal was 111%; in the assay on SF-268 CNS it was 99.7%; in the assay on SF-295 CNS, 98.2%; with SF-539 CNS it was 102%; in the assay on UACC-257 melanoma it was 94.7%; in the assay on M14 melanoma it was 102%. For the same compound, in the assay on HCT-15 colon, the growth is 101%.

For the compound `O=C(/C=C/c1ccc(C(F)(F)F)cc1)c1ccc(Nc2nc(NCCO)nc(Nc3ccc(Cl)cc3)n2)cc1`, the growth is 76.4% in the assay on NCI-H23 lung; 86.1% in the assay with NCI-H322M lung; 53.2% in the assay with HOP-62 NSCLC; 28.7% in the assay on NCI-H460 lung; 70.5% in the assay on HOP-92 NSCLC; 65.3% in the assay with NCI-H522 lung. Besides, the growth is 26.6% in the assay on A549/ATCC NSCLC; -41% (active) in the assay on 786-0 renal; 58% with DU-145 prostate; 12.5% in the assay with K-562 leukemia; 96.3% with MALME-3M melanoma; 59.3% in the assay on MDA-MB-231 breast. The growth is 42.8% in the assay on RXF 393 renal; 50.6% with SF-268 CNS; 79.6% in the assay with SF-295 CNS; 51.3% in the assay with SF-539 CNS; 92.1% in the assay with UACC-257 melanoma; 54.7% in the assay on M14 melanoma. Besides, the growth with HCT-15 colon is 6.59% (active).

Turning to `CNCCNc1nc2ccccc2c2c(=O)c3cc(OC)ccc3sc12`, the growth is 69.6% in the assay on NCI-H23 lung; 38.8% in the assay with NCI-H322M lung; 41.2% with HOP-62 NSCLC; -72.2% (active) with NCI-H460 lung; 23.9% in the assay on HOP-92 NSCLC; 9.6% (active) with NCI-H522 lung. Besides, the growth was 24.6% in the assay on A549/ATCC NSCLC; 10.7% in the assay with 786-0 renal; -25.6% (active) in the assay on DU-145 prostate; -34% (active) with K-562 leukemia; 67.1% in the assay on MALME-3M melanoma; 1.79% (active) in the assay with MDA-MB-231 breast. Further, the growth in the assay with RXF 393 renal was 42.4%; in the assay with SF-268 CNS, 38.7%; with SF-295 CNS, 87.3%; in the assay with SF-539 CNS, 60%; in the assay with UACC-257 melanoma, 73.1%; with M14 melanoma, -62.5% (active). The growth in the assay with HCT-15 colon was -31.8% (active).

As for `Cc1ccc2sc3c(NCCCNCCO)nc4ccccc4c3c(=O)c2c1`, the growth is 75.2% in the assay with NCI-H23 lung; 73.1% in the assay on NCI-H322M lung; 50.9% with HOP-62 NSCLC; -81.6% (active) with NCI-H460 lung; 35.3% in the assay on HOP-92 NSCLC; 27.2% with NCI-H522 lung. In addition, the growth in the assay with A549/ATCC NSCLC is 0.19% (active); with 786-0 renal it was 54%; in the assay on DU-145 prostate it was 4.48% (active); in the assay on K-562 leukemia, -48.5% (active); in the assay on MALME-3M melanoma it was 85%; in the assay on MDA-MB-231 breast, 23.8%. In addition, the growth was 44.5% in the assay with RXF 393 renal; 47.7% with SF-268 CNS; 84.2% in the assay with SF-295 CNS; 78.6% in the assay on SF-539 CNS; 72.7% with UACC-257 melanoma; -44.3% (active) with M14 melanoma. Besides, the growth in the assay on HCT-15 colon was -8.68% (active).

On to `Cc1ccc(C2CC(c3ccc(Nc4nc(NCCO)nc(Nc5ccc(Cl)cc5)n4)cc3)=NN2c2cc(Cl)cc(Cl)c2)cc1` (configuration not stated), for which the growth was 92.5% with NCI-H23 lung; 85% with NCI-H322M lung; 82.8% in the assay on HOP-62 NSCLC; 98.9% in the assay on NCI-H460 lung; 101% with HOP-92 NSCLC; 104% in the assay with NCI-H522 lung. Also, the growth is 94.2% with A549/ATCC NSCLC; 102% with 786-0 renal; 112% with DU-145 prostate; 99.9% in the assay on K-562 leukemia; 102% in the assay with MALME-3M melanoma; 91.3% with MDA-MB-231 breast. Moreover, the growth in the assay on RXF 393 renal was 88.6%; in the assay on SF-268 CNS, 79.7%; in the assay on SF-295 CNS, 100%; with SF-539 CNS, 92.4%; in the assay on UACC-257 melanoma, 101%; in the assay with M14 melanoma, 121%. The growth with HCT-15 colon was 99.3%.

For `COc1cccc(/C(C#N)=C/c2nc3c(N4CCOCC4)nc(Cl)nc3n2C)c1`, the growth in the assay with NCI-H23 lung was 25.6%; in the assay with NCI-H322M lung it was 63.4%; in the assay with HOP-62 NSCLC, 35.2%; in the assay on NCI-H460 lung it was 17.4%; in the assay on HOP-92 NSCLC, -66.3% (active); in the assay with NCI-H522 lung it was -64.7% (active). Also, the growth is 29.2% in the assay with A549/ATCC NSCLC; -69.4% (active) in the assay on 786-0 renal; -77.6% (active) in the assay on DU-145 prostate; 0.802% (active) in the assay with K-562 leukemia; -45.2% (active) in the assay on MALME-3M melanoma; -68.9% (active) in the assay on MDA-MB-231 breast. In addition, the growth with RXF 393 renal was -84.9% (active); with SF-268 CNS it was -24.4% (active); in the assay on SF-295 CNS, 85.7%; in the assay with SF-539 CNS, -20.2% (active); in the assay with UACC-257 melanoma, -57.6% (active); in the assay with M14 melanoma, -54.3% (active). In addition, the growth in the assay on HCT-15 colon was -46.4% (active).

Turning to `CCCCN1CCN(c2ccc3nc(-c4ccc5nc(-c6ccc(OCC)cc6)[nH]c5c4)[nH]c3c2)CC1`, the growth in the assay with NCI-H23 lung is 64.1%; in the assay on NCI-H322M lung, 82.4%; in the assay on HOP-62 NSCLC, 46.2%; in the assay on NCI-H460 lung, 75.9%; in the assay on HOP-92 NSCLC, 95.9%; with NCI-H522 lung, 68.8%. Besides, the growth with A549/ATCC NSCLC is 86.5%; in the assay on 786-0 renal, 75.3%; with DU-145 prostate, 68.7%; in the assay with K-562 leukemia it was -29.1% (active); in the assay with MALME-3M melanoma it was 36%; with MDA-MB-231 breast, 111%. For the same compound, the growth was 36.9% in the assay with RXF 393 renal; 77.1% in the assay on SF-268 CNS; 48.7% in the assay on SF-295 CNS; 67.9% with SF-539 CNS; 68.2% in the assay on UACC-257 melanoma; 32.7% in the assay with M14 melanoma. Further, in the assay on HCT-15 colon, the growth is 16.6%.

On to `COc1cc(/C=C2\CN(C)C/C(=C\c3cc(CN4CCCCC4)c(O)c(OC)c3)C2=O)cc(CN2CCCCC2)c1O`, for which the growth is 34.2% in the assay on NCI-H23 lung; 43.1% with NCI-H322M lung; 65% in the assay on HOP-62 NSCLC; 0.801% (active) with NCI-H460 lung; 51% with HOP-92 NSCLC; 39.8% in the assay with NCI-H522 lung. The growth in the assay on A549/ATCC NSCLC was 45.7%; in the assay on 786-0 renal, 50.1%; in the assay with DU-145 prostate, 1.15% (active); in the assay on K-562 leukemia, 10.2%; with MALME-3M melanoma it was 84.6%; in the assay with MDA-MB-231 breast, 7.14% (active). Further, the growth is 29.7% in the assay with RXF 393 renal; 41% with SF-268 CNS; 91.7% in the assay on SF-295 CNS; 48.6% with SF-539 CNS; 76.9% with UACC-257 melanoma; 70.3% in the assay on M14 melanoma. The growth in the assay on HCT-15 colon is 18.6%.
